Results taken from PubChem BioAssay.
Active and inactive are the calls of the source.

Assays:
[1] = tested on: Human papillomavirus type 1a protein E7 (residues 44-93); experiment: HPV1a E7 fragment binders on microarrays, primary screen, biochemical, small-molecule microarray, residues 44-93, 635 nm fluorescence (AID 1108); settings: small-molecule microarray binding, fluorescence 635 nm; higher = more signal;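 further: E7 fragment applied at 1 µg/mL in TBST for 1 h at 4 C; score combines spot fluorescence with its signal to noise ratio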
[2] = modulators of HCV replicon luciferase signal, primary screen, HCV replication inhibitor project, Huh7 cells, luciferase reporter (AID 1109); settings: 48 h, higher = more signal;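 further: huh7 hepatoma cells harbouring a luciferase neomycin HCV replicon reporter; luciferase luminescence as measure of HCV replicon replication; test concentration not given here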
[3] = target: Left-right determination factor 2 (Homo sapiens) (UniProt O00292); experiment: LEFTY2 binders on small-molecule microarrays, primary screen, biochemical, small-molecule microarray, 635 nm fluorescence scan (AID 1110); settings: LEFTY2 binding, higher = more signal
[4] = target: Calmodulin-1 (Homo sapiens) (UniProt P0DP23); experiment: CALM1 binders on microarrays, EGTA buffer, profiling panel, biochemical, small-molecule microarray, Cy5-labelled CALM1 (AID 1111); settings: Cy5-CALM1 binding fluorescence, higher = more signal;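 further: labelled calmodulin applied in Tris saline Tween buffer holding calcium plus EGTA and DTT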
[5] = target: Calmodulin-1 (Homo sapiens) (UniProt P0DP23); experiment: calcium-bound CALM1 binders on microarrays, profiling panel, artefact control for SMM control-protein annotation, biochemical, small-molecule microarray, Cy5-labelled CALM1, plus calcium (AID 1112); settings: Cy5-CALM1 binding fluorescence, higher = more signal;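 further: score merges spot fluorescence with signal to noise from triplicate slides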
[6] = small-molecule microarray binders of probe aWnt5a, primary screen, biochemical, biotinylated probe, 635/667 nm fluorescence (AID 1113); settings: higher = more signal;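 further: score merges 667 nm fluorescence intensity with signal-to-noise per printed feature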
[7] = small-molecule microarray binders of probe aShh, primary screen, biochemical, biotinylated probe, 635/667 nm fluorescence (AID 1114); settings: higher = more signal;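 further: probe is biotin-labelled aShh protein from a stem cell growth factor screen; measures binding of labelled protein to compounds printed on the slide; score merges feature fluorescence at 667 nm with signal-to-noise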
[8] = small-molecule microarray binders of probe aNog, primary screen, biochemical, biotinylated probe, 635/667 nm fluorescence (AID 1115); settings: higher = more signal;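 further: probe is biotinylated aNog protein used at 0.15 µg/mL for 1 h at 4 C; z-score combines 667 nm fluorescence of each spot with its signal to noise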
[9] = target: Torsin-1A-interacting protein 1 (Homo sapiens) (UniProt Q5JTV8); experiment: LAP1 binders from COS7 cell lysate, primary screen, small-molecule microarray, 635/667 nm fluorescence (AID 1116); settings: COS7-hLAP1 lysate binding, 635 nm fluorescence, higher = more signal
[10] = target: Alpha-bungarotoxin (Bungarus multicinctus) (UniProt P60615); experiment: alpha-bungarotoxin binders on microarray, profiling panel, artefact control for SMM control protein annotation, biochemical, small-molecule microarray, Alexa647 label, 635/667 nm fluorescence (AID 1117); settings: alpha-BTX-A647 binding fluorescence, higher = more signal
Albumin (Bos taurus) = Albumin (Bos taurus) (UniProt P02769); experiment: bovine serum albumin binders on microarray, profiling panel, artefact control for SMM control protein annotation, biochemical, small-molecule microarray, Alexa647 label, 635/667 nm fluorescence (AID 1118); settings: BSA-A647 binding, fluorescence 635 nm, higher = more signal;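 further: score merges 667 nm emission intensity and signal-to-noise per printed compound spot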
[11] = small-molecule microarray binders of probe aXIP, primary screen, biochemical, NeuroSMM set, 635/667 nm fluorescence (AID 1119); settings: higher = more signal, called active from +8 up or from −8 down;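 further: probe is the protein aXip251-270 applied at 1 µg/mL to compound-printed slides; binding of probe to printed compounds measured as 667 nm fluorescence plus signal to noise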
[12] = small-molecule binders of probe aNOTCH3, primary screen, biochemical, small-molecule microarray, 635/667 nm fluorescence (AID 1120); settings: higher = more signal;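 further: probe is a biotin-tagged antibody raised against NOTCH3 rather than NOTCH3 protein; score merges spot fluorescence near 667 nm with spot signal to noise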
[13] = small-molecule binders of probe aNOTCH2, primary screen, biochemical, small-molecule microarray, 635/667 nm fluorescence (AID 1121); settings: higher = more signal;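 further: score merges feature fluorescence read at 667 nm with its signal to noise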
[14] = target: Carbonic anhydrase 2 (Homo sapiens) (UniProt P00918); experiment: CAII small-molecule binders, profiling panel, biochemical, small-molecule microarray, Alexa647-labelled CAII (AID 1122); settings: CAII-A647 binding fluorescence, higher = more signal
[15] = COS7 lysate on small-molecule microarray, probe aHis, 635 nm (AID 1123); settings: COS7 cell lysate, fluorescence, higher = more signal;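 further: z-score combines 667nm fluorescence intensity with signal-to-noise per printed compound spot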
[16] = compound binding in COS7 lysate, probe aLAP1, primary screen, cell lysate, small-molecule microarray (AID 1124); settings: probe aLAP1, fluorescence, higher = more signal;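 further: lysate comes from COS7 cells expressing LAP1 and is applied at 0.3 µg/mL; score merges spot fluorescence near 667 nm with signal-to-noise over triplicate slides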
Sam68 (KHDRBS1) = experiment: Sam68 small-molecule binders, primary screen, biochemical, small-molecule microarray, 635 nm fluorescence (AID 1125); settings: small-molecule microarray binding, higher = more signal;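 further: score merges 667 nm channel intensity with signal to noise over triplicate slides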
[17] = tested on: Chordin-like protein 2 (CHRDL2); experiment: CHRDL2 small-molecule binders, primary screen, biochemical, small-molecule microarray, 635 nm fluorescence (AID 1126); settings: small-molecule microarray binding, fluorescence 635 nm; higher = more signal;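 further: printed compound slides probed with Chrdl2 protein at 4 µg/mL for 1 h at 4 C; score merges 667 nm emission intensity with signal to noise over three replicate slides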
[18] = target: Concanavalin-A (Canavalia ensiformis) (UniProt P02866); experiment: ConA small-molecule binders, primary screen, artefact control for SMM control protein annotation, biochemical, small-molecule microarray, Alexa647 label, 635 nm (AID 1127); settings: ConA-A647 binding fluorescence, higher = more signal;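 further: z combines 667 nm emission intensity with signal-to-noise across three replicate slides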
Sequence of Concanavalin-A (Canavalia ensiformis) (P02866 whole entry, looked up): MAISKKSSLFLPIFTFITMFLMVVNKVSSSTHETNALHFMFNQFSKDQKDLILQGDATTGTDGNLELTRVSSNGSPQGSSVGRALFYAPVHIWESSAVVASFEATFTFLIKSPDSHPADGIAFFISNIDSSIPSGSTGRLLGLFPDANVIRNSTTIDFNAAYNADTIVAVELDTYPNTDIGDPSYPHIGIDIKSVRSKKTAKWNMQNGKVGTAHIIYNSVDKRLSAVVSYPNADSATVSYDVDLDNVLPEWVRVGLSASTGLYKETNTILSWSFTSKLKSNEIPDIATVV

Sequence of Albumin (Bos taurus) (P02769 whole entry, looked up): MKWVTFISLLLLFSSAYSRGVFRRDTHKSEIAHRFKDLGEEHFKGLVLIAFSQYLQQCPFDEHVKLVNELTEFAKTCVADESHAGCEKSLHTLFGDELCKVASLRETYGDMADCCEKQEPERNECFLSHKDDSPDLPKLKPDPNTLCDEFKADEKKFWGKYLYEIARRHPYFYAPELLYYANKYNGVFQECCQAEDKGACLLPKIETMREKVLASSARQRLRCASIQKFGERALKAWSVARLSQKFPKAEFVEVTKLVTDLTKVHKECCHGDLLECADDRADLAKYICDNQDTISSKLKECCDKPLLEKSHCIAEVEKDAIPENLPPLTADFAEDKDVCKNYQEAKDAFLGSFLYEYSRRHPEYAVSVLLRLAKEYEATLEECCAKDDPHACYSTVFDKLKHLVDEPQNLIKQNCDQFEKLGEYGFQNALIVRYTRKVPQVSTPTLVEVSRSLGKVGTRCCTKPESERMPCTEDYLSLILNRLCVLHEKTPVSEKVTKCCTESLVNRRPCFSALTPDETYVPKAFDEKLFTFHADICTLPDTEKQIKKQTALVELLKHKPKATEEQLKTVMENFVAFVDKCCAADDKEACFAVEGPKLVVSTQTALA
Sequence of Left-right determination factor 2 (Homo sapiens) (O00292 whole entry, looked up): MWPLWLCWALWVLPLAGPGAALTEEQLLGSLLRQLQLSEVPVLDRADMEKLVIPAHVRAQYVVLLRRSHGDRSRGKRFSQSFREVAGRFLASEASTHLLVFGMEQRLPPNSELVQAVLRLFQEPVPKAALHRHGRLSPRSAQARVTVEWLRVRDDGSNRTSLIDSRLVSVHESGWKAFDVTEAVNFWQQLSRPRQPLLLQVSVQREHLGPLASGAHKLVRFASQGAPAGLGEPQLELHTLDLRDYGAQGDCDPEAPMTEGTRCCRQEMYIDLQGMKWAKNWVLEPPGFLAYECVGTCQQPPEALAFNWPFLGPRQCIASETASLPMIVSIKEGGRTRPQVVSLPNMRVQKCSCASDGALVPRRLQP
Sequence of Torsin-1A-interacting protein 1 (Homo sapiens) (Q5JTV8 whole entry, looked up): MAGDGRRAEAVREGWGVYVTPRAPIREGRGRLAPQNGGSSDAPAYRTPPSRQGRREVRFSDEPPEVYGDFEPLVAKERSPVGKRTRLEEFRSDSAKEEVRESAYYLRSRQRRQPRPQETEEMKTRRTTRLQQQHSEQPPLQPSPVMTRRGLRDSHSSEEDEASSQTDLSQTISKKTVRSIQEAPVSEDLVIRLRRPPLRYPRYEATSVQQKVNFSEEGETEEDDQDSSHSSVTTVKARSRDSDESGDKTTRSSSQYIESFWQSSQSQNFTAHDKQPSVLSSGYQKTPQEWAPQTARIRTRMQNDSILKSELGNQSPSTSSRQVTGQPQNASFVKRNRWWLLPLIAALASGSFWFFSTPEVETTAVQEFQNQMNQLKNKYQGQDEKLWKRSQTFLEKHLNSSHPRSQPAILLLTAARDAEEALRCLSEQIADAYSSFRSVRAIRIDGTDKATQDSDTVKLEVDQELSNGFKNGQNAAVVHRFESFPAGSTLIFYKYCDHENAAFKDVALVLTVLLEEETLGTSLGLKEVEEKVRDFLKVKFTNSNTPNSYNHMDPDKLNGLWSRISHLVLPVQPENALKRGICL
Sequence of Alpha-bungarotoxin (Bungarus multicinctus) (P60615 whole entry, looked up): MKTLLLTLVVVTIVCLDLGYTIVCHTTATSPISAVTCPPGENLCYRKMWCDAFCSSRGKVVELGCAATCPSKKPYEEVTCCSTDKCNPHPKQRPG

| SMILES | composite z-score [1] | z-score [2] | composite z-score [3] | composite z-score [4] | composite z-score [5] | composite z-score [6] | composite z-score [7] | composite z-score [8] | composite z-score [9] | composite z-score [10] | composite z-score (Albumin (Bos taurus)) | composite Z-score [11] | composite z-score [12] | composite z-score [13] | composite z-score [14] | composite z-score [15] | composite z-score [16] | composite z-score (Sam68 (KHDRBS1)) | composite z-score [17] | composite z-score [18] |
| --- | --- | --- | --- | --- | --- | --- | --- | --- | --- | --- | --- | --- | --- | --- | --- | --- | --- | --- | --- | --- |
| C=CCOC(=O)[C@@H]1[C@H]2C(=O)O[C@H](c3ccccc3)[C@H](c3ccccc3)N2[C@H](c2ccc(OCCOC(=O)[C@H]3C[C@H]4C(=O)N[C@@H](CC(C)C)C(=O)N4[C@H]3c3ccc(O)cc3)cc2)[C@@]12C(=O)Nc1ccc(I)cc12 | 0.719 | -0.866 | 0.808 | 0.0847 | -0.481 | -0.0478 | 0.235 | 0.135 | 0.859 | 2 | -1.13 | 0.761 (inactive) | 0.154 | -0.153 | 0.609 | 2.3 | 0.103 | 1.31 | 0.959 | 1.22 |
| O=C1C2C=CC(C(O)c3cc(C(F)(F)F)cc(C(F)(F)F)c3)N(Nc3ccc([N+](=O)[O-])cc3)C2C(=O)N1c1ccccc1 (stereo not given) | 1.42 | -3.71 | 0.511 | 1.65 | 0.311 | 0.055 | -0.224 | 0.605 | 0.185 | 1.59 | 0.888 | -0.311 (inactive) | 0.37 | -0.0523 | 0.616 | 2.74 | -0.0967 | 1.33 | -0.298 | 1.15 |
| COCCOC(=O)N1C(=O)[C@@]2(c3cc(C#Cc4ccc(OC)cc4)ccc31)[C@H](C(=O)N1CCN(c3ncccn3)CC1)[C@H]1C(=O)O[C@H](c3ccccc3)[C@H](c3ccccc3)N1[C@@H]2c1ccccc1OCCO | 1.23 | -0.509 | 0.0641 | 0.551 | 0.858 | -0.131 | -0.0011 | 0.187 | 0.931 | 1 | -0.108 | 0.131 (inactive) | -0.122 | -0.114 | 0.331 | 1.3 | 0.107 | 0.717 | -0.0849 | 0.819 |
| O=C1C[C@]2(c3ccc([N+](=O)[O-])cc3)C(=O)N(Cc3ccccc3)c3cc(CO)ccc3[C@H]2N1CC12CC3CC(CC(C3)C1)C2 | -0.864 | -0.411 | -1.11 | -0.393 | -0.11 | -0.281 | -0.408 | -0.103 | -0.0647 | -0.814 | -0.729 | -0.767 (inactive) | -0.356 | -0.207 | -0.406 | 0.284 | 1.66 | -1.26 | -1.27 | -1.73 |
| COC(=O)[C@@]1(Cc2ccc(OC)cc2)[C@H]2c3cc(C(=O)N(C)C)n(CCc4c[nH]c5ccc(O)cc45)c3C[C@H]2CN1C(=O)c1ccccc1 | 1.06 | -0.0903 | -0.217 | 1.83 | 1.25 | -0.0196 | 0.488 | 2.27 | 1.3 | 1.28 | 0.932 | 0.258 (inactive) | 0.403 | 0.357 | 0.745 | 2.88 | 1.27 | 1.34 | 0.121 | 1.17 |
| O=C1OCC=C[C@H]2OC34C=CCN(c5ccc(Cl)cc5)C(=O)[C@H]3N(CCCCCO)C(=O)[C@@H]4[C@@H]12 (stereo not given in full) | -0.932 | -0.621 | -1.92 | -0.501 | 0.0666 | -0.172 | 0.0121 | 0.347 | 0.0462 | -1.64 | 0.387 | 0.0583 (inactive) | -0.42 | -0.168 | 0.807 | -0.347 | 0.406 | -1.56 | -0.971 | -0.893 |
| O=C1NC(=O)C2C1C=CC(C(O)c1c(F)cccc1Cl)N2Nc1ccccn1 (stereo not given) | -0.465 | -0.469 | 0.5 | -1.19 | -0.625 | 0.0108 | -0.0274 | -0.207 | 0.505 | -0.358 | 0.179 | -0.527 (inactive) | -0.0009 | 0.0203 | 0.805 | -0.42 | 1 | 0.0076 | 0.676 | -0.453 |
| C[C@@H]1ON(c2ccc(C(=O)OC(C)(C)C)cc2)[C@H](c2ccc(Br)cc2)[C@H]1C(=O)N1C(=O)OC[C@H]1Cc1ccccc1 | 1.38 | 1.05 | 0.498 | 0.79 | -0.115 | -0.0643 | -0.138 | 0.25 | 0.323 | 0.544 | 0.778 | -0.359 (inactive) | 0.0773 | -0.0984 | 0.235 | 1.86 | 0.0865 | 1.28 | 0.491 | 1.08 |
| COc1ccc(C#Cc2ccc3c(c2)[C@]2(C(=O)N3)[C@H](C(=O)N3CCc4cc(OC)c(OC)cc4C3)[C@H]3C(=O)O[C@H](c4ccccc4)[C@H](c4ccccc4)N3[C@@H]2c2ccc(O)cc2)cc1 | 1.38 | -1.21 | 0.388 | 1.22 | 0.06 | -0.122 | -0.0243 | 0.272 | 0.0204 | 1.04 | 0.845 | 1.1 (inactive) | 0.0562 | 0.0397 | 0.432 | 1.46 | -0.0296 | 1.3 | 0.137 | 1.13 |
| CN(C)C(=O)[C@@]1(Cc2ccccc2N=[N+]=[N-])COC(c2ccc(OCCCO)cc2)=N1 | 1 | -1.69 | -0.475 | 1.32 | 0.202 | 0.212 | 0.661 | -1.05 | 1.04 | 1.55 | 0.623 | 1.69 (inactive) | 0.12 | -0.268 | 0.71 | 1.89 | 0.0648 | 0.905 | 0.118 | 1.12 |
